# Screening data (PubChem)
# HT1080-NT tox – kills 2HG-producing HT-1080-NT fibrosarcoma cells; HT-1080-NT fibrosarcoma viability, CellTiter-Glo ATP luminescence, 48 h; Potency, µM (series often up to 46.1 µM), without a hit: at the top dose activity, negative = less viability, actives largely listed as cytotoxic; actives 1.6% (n = 360,000);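 note: NT is the 2HG producing partner of a matched IDH1 knockdown line; 0% = DMSO-treated cells and -100% = media-only wells without cells; nearly all actives have a fitted effect of over 55% in size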
#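 HT-1080-NT; 750 cells/well; 5% FBS RPMI; 48 h compound, 37 degrees C; CellTiter-Glo luminescence; curve fitting and curve-class assignment.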
# KB-3-1 cytotox – KB-3-1 parental cell cytotoxicity; KB-3-1 viability, CellTiter-Glo ATP luminescence, 72 h; Potency, µM (highest dose often 46.1 µM), most hits filed as cytotoxic; actives 1.4% (n = 400,000); AID 1347075; note: nearly all actives have a fitted effect of over 60% in size
#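 Screening of KB-3-1 cells (DMEM, 10% FBS, phenol-red free) ran from lowest to highest compound concentration; after 72 h at 37 °C viability was read luminescently and curves fitted.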
# HT1080 IDH1KD tx – toxicity to HT-1080 IDH1 knockdown cells (counter line); HT-1080 IDH1 knockdown viability, ATP luminescence, 48 h; Potency, µM (doses to about 46.1 µM), inactives show at the highest dose activity, negative = toxicity, most hits filed as cytotoxic; actives 2% (n = 360,000);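 note: 0% = DMSO wells and -100% = cell-free medium wells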
#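 Luminescent ATP read-out (CellTiter-Glo, 10 min at room temperature) after 48 h compound exposure at 37 °C gave viability of IDH1-knockdown HT-1080 cells. Activity was normalised to DMSO and cell-free wells, then fitted as concentration-response curves.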
# DT40 TDP1 CPT – DT40-hTDP1 cell growth loss with CPT | actives 12% (n = 420,000) | Potency, µM (titrated, usually from 46.2 µM), without a hit: at the top dose activity change, negative = growth inhibition, hits mostly inhibitors | AID 686979 | chicken DT40 Tdp1-/-;hTDP1 cells + 20 nM CPT, ATP luminescence, 48 h; note: nearly all actives have a fitted effect of over 55% in size
#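 Chicken DT40 Tdp1-/- cells complemented with human TDP1, 400 cells/well, exposed to compounds plus 20 nM camptothecin for at least 48 h at 37 C; viability read as ATP content by CellTiter-Glo luminescence.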
# DT40 TDP1 no CPT – qHTS for Inhibitors of human tyrosyl-DNA phosphodiesterase 1 (TDP1): qHTS in cells in absence of CPT; Potency, µM (series often up to 46.2 µM), for inactives: at the highest dose activity change, negative = growth inhibition, actives largely listed as inhibitors; DT40 Tdp1-/- hTDP1 cells, no CPT, ATP luminescence, 48 h; AID 686978, 2013; actives 15% (n = 420,000); note: nearly all actives have a fitted effect of over 55% in size
#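 Readout: luminescence from CellTiter-Glo after 30 min in the dark at RT. Cells: DT40 Tdp1-/- with stable hTDP1, 400/well. Exposure: compounds alone, ≥48 hr, 37 °C.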
# KB-V1 MDR tox – KB-V1 MDR subline cytotoxicity | KB-V1 MDR cells viability, CellTiter-Glo, 72 h | Potency, µM (series often up to 46.1 µM), hits mostly cytotoxic | actives 3.4% (n = 400,000); note: nearly all actives have a fitted effect of over 60% in size
#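 KB-V1 cells (P-gp-expressing MDR subline of KB-3-1) in phenol-red-free DMEM with 10% FBS were exposed to library compounds over a concentration series for 72 h at 37 degrees C. Viability read by CellTiter-Glo luminescence; concentration-effect curves fitted after normalization.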
# Numbers without * were called inactive; i = inactive; ? = inconclusive; nt = no result given; ! = not active in a repeat. Shown are actives, neighbours in structure and some others; about 19% of the full set was active somewhere. Calls come from the whole dose curve; as a rule, active = well fitted curve in the direction sought with a large enough effect; inconclusive = small, poorly fitted or top-dose-only effect, or another doubt; inactive = no such curve, though single readings can be large; an effect the other way counts as inactive or inconclusive. Unless noted, % is set by controls: 0 for no effect and ±100 for the full control effect; potency is the fitted concentration of half-maximal effect.
SMILES,HT1080-NT tox,KB-3-1 cytotox,HT1080 IDH1KD tx,DT40 TDP1 CPT,DT40 TDP1 no CPT,KB-V1 MDR tox
C[C@H]1CN([C@@H](C)CO)C(=O)c2cc(NC(=O)C3CCCCC3)ccc2O[C@H]1CN(C)Cc1ccc(-c2ccccc2)cc1,-27.9%,?,-20.9%,?,?,i
CC/C(=C(\c1ccc(O)cc1)c1ccc(OCCN(C)C)cc1)c1ccccc1,16.4µM*,i,18.4µM*,?,14.6µM*,?
O=C1CN=C(c2ccc[nH]2)c2cc(Cl)ccc2N1,-4.3%,i,-11.4%,0.164µM*,0.0326µM*,i
COc1cc2c(cc1OC)C13CCN4CC5CCOC6CC(=O)N2C1C6C5CC43 (stereo unspecified),3.2%,i,3.2%,8.0%,10.1%,i
CC(=NNC(=S)N1CC2CCC(CC2)C1)c1nccs1,-28.9%,?,?,0.0206µM*,0.0259µM*,?
COc1ccc(NC(=O)Nc2ccc3c(c2)C(=O)N([C@H](C)CO)C[C@H](C)[C@@H](CN(C)Cc2ccc(Cl)c(Cl)c2)OCCCC[C@@H](C)O3)cc1,-15.6%,i,-28.4%,-16.9%,16.4µM*,i
O=[N+]([O-])c1ccc(F)c([N+](=O)[O-])c1,nt,nt,nt,5.6%,?,nt
O=C1CN=C(c2cccs2)c2c(sc3c2CCCC3)N1,11.2µM*,?,10µM*,16.4µM*,?,?
Cc1ccc(-c2nnc(Nc3ccc(O)cc3)c3ccccc23)cc1S(=O)(=O)N1CCOCC1,nt,?,nt,?,16.4µM*,i
CCc1nc2ccc(C(=O)NCCN3CCNC3=O)cn2c1N(CC)Cc1cccc(Br)c1,3.2%,i,-9.4%,?,?,i
O=C(Nc1ccc(Br)cc1)c1cccc(S(=O)(=O)N2CCc3ccccc32)c1,nt,?,nt,23.1µM*,16.4µM*,i
C[C@@H]1OC(OC2C(OC3CC[C@@]4(C)C5CC=C6C7CC(C)(C)CC[C@@]7(C(=O)O)CCC6(C)C5(C)CCC4[C@]3(C)CO)OCC(O)C2O)C(O)C(O)C1O (stereo partly specified),nt,nt,nt,?,16.4µM*,nt
CCN(CC)C(=O)c1ccc(NC(=O)COC(=O)c2ccc(Cl)s2)cc1,16.2%,i,7.5%,-6.1%,-1.4%,i
O=C(NC1CCCCC1)Oc1cc2oc(=O)sc2cc1Cl,-5.5%,i,-10.0%,-17.4%,14.6µM*,i
O=c1c2ccccc2nc(-c2ccoc2)n1-c1ccccc1,25.7%,i,-1.2%,-26.4%,-25.5%,?
CCC(c1ccc(C)cc1)N1C(=O)C2C3CCC(O3)C2C1=O (stereo unspecified),0.9%,i,-13.0%,-5.8%,-0.8%,?
CN[C@H](C)CCC=C(C)C,nt,i,nt,?,?,i
CC(=O)N(C)CC#CCN1CCCC(CO)C1 (stereo unspecified),nt,i,nt,nt,nt,i
CC(=O)[C@H]1CC[C@H]2[C@@H]3CCC4=CC(=O)CC[C@]4(C)[C@H]3CC[C@]12C,?,13µM*!,?,26.6µM*,18.4µM*,5.8µM*!
Cc1nc2cc(-c3cccc(F)c3)nn2c(C)c1CCC(=O)N1CCC2(CC1)OCCO2,3.0%,i,15.4%,16.4µM*,?,?
Cc1noc(C)c1COc1ccc(C(=O)NCC2(N(C)C)CCCCC2)cc1,-8.9%,i,-3.1%,-11.9%,-5.0%,i
CN=C1CN=C(c2ccc[nH]2)c2cc(Cl)ccc2N1,nt,?,nt,0.0794µM*,0.112µM*,i
O=C(CNC(=O)c1cccc(S(=O)(=O)N2CCc3ccccc32)c1)Nc1ccccc1Br,-6.9%,i,-12.6%,?,?,9.2µM*
CN1CC=C(c2c[nH]c3ccccc23)CC1,-18.3%,i,4.7%,-29.9%,-18.5%,i
CC1=CC2/C=C(\C)CCC(O)C(O)/C=C/C(=O)C23C(=O)NC(CC(C)C)C3C1C (stereo unspecified),11.6µM*,4.61µM*,7.31µM*,3.66µM*,1.84µM*,?
SMILES,HT1080-NT tox,KB-3-1 cytotox,HT1080 IDH1KD tx,DT40 TDP1 CPT,DT40 TDP1 no CPT,KB-V1 MDR tox
COc1ccc(CN2C(=O)NC(=O)/C(=C\c3ccco3)C2=O)cc1,-10.6%,i,-8.4%,?,?,i
Cc1nc2ccccc2c(=O)n1-c1cccc(O)c1,2.9%,i,12.7%,-18.3%,-17.0%,i
COc1ccc(C2CN(C)CC2C(=O)c2ccc(F)cc2)cc1Cl (stereo unspecified),-15.8%,i,-15.4%,-13.9%,20.6µM*,i
CNCC/C=C\c1cccnc1,nt,nt,nt,-4.9%,-22.2%,nt
CN(C)c1ccc(/C=C/c2ccnc3c(O)cccc23)cc1,nt,?,nt,-97.5%,10µM*,i
COc1ccc(C(=O)C2CCCN(Cc3cnc(C)s3)C2)cc1OC (stereo unspecified),1.4%,?,-7.5%,7.1%,-23.1%,?
Cc1cc2ccccc2n1CCNC(=O)COc1ccccc1,-6.9%,i,-2.3%,?,?,i
O=C(Nc1ccc(Br)cc1)c1ccc(F)c(S(=O)(=O)N2CCCc3ccccc32)c1,nt,nt,nt,11.6µM*,8.2µM*,nt
O=C1NC(=O)C2(Cc3ccccc3N3CCCC32)C(=O)N1Cc1ccccc1 (stereo unspecified),0.1%,i,-6.8%,?,23.1µM*,i
COC(=O)C1=C(c2ccc(F)cc2F)C[C@@H]2CC[C@H]1N2C(=O)N1CCC(O)CC1,7.4%,i,10.9%,11.2%,-12.9%,i
CCC1CN1P1(=O)OCC(C)([N+](=O)[O-])CO1 (stereo unspecified),-1.4%,i,-1.9%,?,?,i
C[C@@H]1CN([C@@H](C)CO)C(=O)CCCn2nncc2CO[C@H]1CN(C)C(=O)Oc1ccc2ccccc2c1,-4.5%,i,-0.2%,-16.4%,-1.0%,?
COc1ccc(C(=O)c2[nH]c(N)c(C(N)=O)c2-c2ccc(OC)c(OC)c2)cc1,24.9%,i,?,5.9%,-19.1%,i
